# Test results from PubChem BioAssay.
# Values without a mark were called inactive. The rule behind the calls is not given here.
# Molecular target: Pantothenate synthetase (Mycobacterium tuberculosis (strain ATCC 25618 / H37Rv)) (UniProt P9WIL5)
# Assay: Recombinant Mtb pantothenate synthetase (PanC) inhibitors, coupled enzyme, confirmatory (AID 375);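 note: 0% = full reaction with vehicle and 100% = no enzyme background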
# Details: coupled enzyme assay; at 10 µM, hits give high values
# Sequence of Pantothenate synthetase (Mycobacterium tuberculosis (strain ATCC 25618 / H37Rv)) (P9WIL5 whole entry, looked up): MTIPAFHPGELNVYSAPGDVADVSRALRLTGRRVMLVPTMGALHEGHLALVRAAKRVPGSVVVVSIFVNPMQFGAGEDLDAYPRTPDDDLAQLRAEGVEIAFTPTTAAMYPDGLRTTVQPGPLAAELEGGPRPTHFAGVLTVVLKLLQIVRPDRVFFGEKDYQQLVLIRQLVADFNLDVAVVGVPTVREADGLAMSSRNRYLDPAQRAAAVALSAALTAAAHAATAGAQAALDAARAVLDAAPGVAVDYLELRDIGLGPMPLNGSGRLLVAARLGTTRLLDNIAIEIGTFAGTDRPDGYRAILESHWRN
row,SMILES,inhibition
1,COc1ccc(CCN(C)CCCC(C#N)(c2ccc(OC)c(OC)c2)C(C)C)cc1OC (stereo not given),0%
2,Cc1c(N(C)C)nc2ccccc2c1N,0%
3,Cc1ccc(CC2SC(=O)NC2=O)cc1Cl (stereo not given),0%
4,COc1cc2[nH]c(=O)n(CCCCCC(=O)N3CCN(c4ccccn4)CC3)c(=O)c2cc1OC,2%
5,Cc1cc(C)n(-c2nc(C)nc3c2cnn3-c2ccccc2)n1,0%
6,Fc1cccc(Nc2ncnc3c2cnn3-c2ccccc2)c1,2%
7,Cc1ccc(S(=O)(=O)NC(C)C(=O)Nc2ccc(C(N)=O)cc2)cc1 (stereo not given),0%
8,CCOC(=O)CNC(=O)CSc1ncnc2c1cnn2Cc1ccccc1,0%
9,CC(=O)OC1c2ccccc2C(=O)N1Cc1ccccc1Cl (stereo not given),0%
10,Cc1cc2cc(CN(CC3CCCO3)C(=O)c3cnccn3)c(=O)[nH]c2cc1C (stereo not given),4%
11,COc1ccc(/C(O)=C2\C(=O)C(=O)N(c3cc(C)on3)C2c2ccccc2OC)cc1 (stereo not given),0%
12,O=c1ccn(Cc2ccccc2Cl)cc1,0%
13,CCC(C)NC(=O)c1cc(CC(C)C)on1 (stereo not given),2%
14,CCOC(=O)CN1CC23C=CC(O2)C(C(=O)NC2CCCC2)C3C1=O (stereo not given),3%
15,O=C1NCCCc2c1no[n+]2[O-],18%
16,CC(C)C(c1nnnn1C1CCCC1)N1CCN(C(=O)c2ccco2)CC1 (stereo not given),3%
17,CCCn1cc(C(CC(=O)O)C(=O)O)c2ccccc21 (stereo not given),8%
18,CCC1Cc2c(nc3c4c(nc(N5CCOCC5)c(C#N)c24)NC(C)=N3)O1 (stereo not given),0%
19,O=c1c2cc(Cl)ccc2[nH]c(=S)n1Cc1ccco1,8%
20,CC1=C(C(=O)Nc2ccccc2C)C(c2ccc(C)o2)N2C(=O)CSC2=N1 (stereo not given),0%

row,SMILES,inhibition
1,COC(=O)c1cc(Br)c(=O)n(CCc2ccc(F)cc2)c1,0%
2,CCCc1nnc2n1N=C(c1ccc(OC)c(OC)c1)CS2,0%
3,Brc1cccc(-c2cnc3n2CCCCC3)c1,4%
4,O=C(NCc1ccc2c(c1)OCO2)C1CCCN(S(=O)(=O)c2cccc3cccnc23)C1 (stereo not given),0%
5,Cc1nc(-c2ccccc2)sc1C(N)=O,0%
6,O=C(COC(=O)c1ccco1)NCc1cccs1,0%
7,COc1ccccc1NC(=O)NCCCN1CCN(c2cccc(Cl)c2)CC1,2%
8,OC[C@H]1O[C@@H](n2cnc3c(NC4CCCC4)ncnc32)[C@H](O)[C@@H]1O,1%
9,Cc1ccc(S(=O)(=O)N2CCN(C(=O)c3cc(=O)[nH]c4ccccc34)CC2)c(C)c1,3%
10,CCOC(=O)CN(C)Cc1c[nH]c2ccccc12,14%
11,COCCNC(=O)c1ccc(Cl)c(Cl)c1,0%
12,CSc1n[nH]c(NCc2ccccc2)n1,6%
13,CCCc1nc2ccccc2c2nc(N)nn12,5%
14,COC(=O)C1=C(C)C(c2cccs2)NC(=O)N1C (stereo not given),0%
15,C=C(C)COc1ccc(-c2nc(N)ncc2-c2ccc(OC)cc2)c(O)c1,2%
16,CCn1c(SCc2cc(=O)[nH]c3ccccc23)nc2c1c(=O)n(C)c(=O)n2C,5%
17,CCCSc1ccc2nc(NC(=O)OC)[nH]c2c1,0%
18,COc1cccc(CNC(=O)Cn2c(=O)oc3ccccc32)c1OC,0%
19,Cc1cc(NS(=O)(=O)c2ccccc2)no1,1%
20,CC1=NN(c2ccccc2)C(=O)C1,0%
